Data taken from PubChem BioAssay (NCI).
The panel holds about 83,000 compounds, 20% with a hit somewhere; the sample as a whole holds those more often.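 How to read the values: 0–100, growth inhibition (40 = 60% inhibited); 0, no net growth; -100 to 0, cell death (-40 = 40% of starting cells died; -100 = all dead).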 Unmarked numbers belong to inactive results. Active and inactive are the calls of the source. How the source made its calls: active means growth percent below 10; inactive means the rest.

Key:
Test in all cases: NCI-60 one-dose screen, 48 h (100 = growth as untreated, 0 = no growth, -100 = all killed)
Settings in all cases: 10 µM unless noted
[1] = tested on: T-47D breast
[2] = tested on: BT-549 breast
[3] = tested on: MDA-MB-435 melanoma
[4] = tested on: SW-620 colon
[5] = tested on: MCF7 breast
[6] = tested on: HCT-116 colon
[7] = tested on: HCC-2998 colon
[8] = tested on: KM12 colon

SMILES	growth [1]	growth [2]	growth [3]	growth [4]	growth [5]	growth [6]	growth [7]	growth [8]
COC(C(=O)[C@@H](O)[C@@H](C)O)[C@@H]1Cc2cc3cc(O[C@H]4C[C@@H](O[C@H]5C[C@@H](O)[C@H](O)C(C)O5)[C@H](O)C(C)O4)cc(O)c3c(O)c2C(=O)[C@H]1O[C@H]1C[C@@H](O[C@H]2C[C@@H](O[C@H]3C[C@@H](OC)[C@H](O)C(C)O3)[C@@H](O)C(C)O2)[C@H](O)C(C)O1 (some centres not stated)	35.2%	38.2%	44.8%	39.7%	11.5%	11.2%	63.7%	40%
O=c1oc2ccc([N+](=O)[O-])cc2cc1Br	101%	112%	104%	98.1%	97.7%	105%	114%	107%
Cc1ccccc1/C=C1\CN(C(=O)OC(C)(C)C)C/C(=C\c2ccccc2C)C1=O	51.8%	70.3%	12%	5.37% (active)	19.2%	-53.9% (active)	3.27% (active)	-32.8% (active)
CC(=O)N(N=Nc1ccccc1)c1cccc2ccccc12	84.7%	69.5%	97.8%	55.8%	76.8%	56.4%	94.7%	108%
COc1cc2c(c(OC)c1OC)CCC(c1cccc(C(=O)Nc3cccc(Br)c3)c1)O2 (configuration not stated)	40.6%	80.8%	69.6%	79.6%	77.8%	55%	103%	81.2%
O=C1N(Cc2ccccc2Cl)c2ccccc2C12NN=C(c1cccc(Cl)c1)S2 (configuration not stated)	6.86% (active)	-20% (active)	2.22% (active)	9.59% (active)	1.43% (active)	9.78% (active)	-61% (active)	21.4%
COc1ccc(-c2cc(-c3ccc(Cl)cc3)c(C#N)c(=O)n2CCCCC(=O)Nc2ccccc2N)cc1	37.5%	46.1%	39%	71.8%	41.6%	24.4%	68.3%	39.4%
C#Cc1cccc(Nc2ncnc3ccc(-c4cncc(NS(C)(=O)=O)c4)cc23)c1	-5.8% (active)	19.2%	44.8%	31.1%	10.9%	11%	45.5%	36.1%
CC(=O)Cc1nsc(NC(=O)c2cc(-c3cc(Cl)cc(Cl)c3)oc2C)n1	88.1%	98.1%	101%	101%	97.4%	107%	99.9%	103%
Cc1cccc2c1NC(=O)C2(c1ccc(O)cc1)c1ccc(O)cc1	-18.8% (active)	-35.9% (active)	105%	103%	1.54% (active)	68.7%	42.9%	60.1%
CN(C)C1CCN(Cc2ccc(NC(=O)c3cncc(C#Cc4cnc(N)c5ncccc45)c3)cc2C(F)(F)F)CC1	93.7%	104%	-2.09% (active)	68.1%	73.6%	86.7%	99.6%	9.65% (active)
CC(O)c1cnc(/C=C2\SC(=S)N(Cc3ccccc3)C2=O)s1 (configuration not stated)	41.7%	86.9%	25.3%	39.7%	27.4%	20.2%	107%	30.3%
N#CC1=C(N)Oc2c(sc3c(F)cccc23)C1c1ccc(F)cc1 (configuration not stated)	42.5%	30.9%	-51.7% (active)	35.8%	18.9%	17.4%	57.2%	30.3%
C[C@]12C=CC(=O)C=C1CCC1C2[C@@H](O)C[C@@]2(C)C1CC[C@]2(O)C(=O)COC(=O)CCC(=O)O (some centres not stated)	111%	89.7%	99.9%	105%	96.5%	107%	110%	109%
O=C1c2cccnc2C(=O)c2c1c(C(=O)NCCCN1CCCCC1)c1ccccn21	-48.6% (active)	13.7%	-80.5% (active)	-66% (active)	-49.5% (active)	-57.6% (active)	-56.7% (active)	-17.8% (active)
C#CCn1cnc2c(Nc3cccc(NC(=O)C=C)c3)ncnc21	72%	71.5%	82.6%	99.6%	80.1%	85.1%	105%	96.3%
COc1ccc2cc(-c3ccc(NC(C)=O)c(=O)o3)ccc2c1	87.3%	101%	107%	96.6%	89.9%	90.3%	102%	97%
O=C1C(Cl)=C(Oc2ccccc2)C(=O)c2ccccc21	-0.942% (active)	70.8%	108%	47.6%	73%	29.3%	66.5%	27.1%
COc1ccc(-c2nnc(-c3ccc4c(c3)nc(-c3ccncc3)n4C3CCCCC3)o2)cc1	30.8%	54.6%	75.9%	95.9%	65.6%	62.3%	88.8%	71.9%
CCN(CC)c1ccc(/C=C/C(=O)c2ccc(Nc3nc(Nc4ccccc4)nc(Nc4ccccc4)n3)cc2)cc1	12.3%	52.1%	51.4%	70.3%	29.2%	50.2%	66.5%	45.4%
CCCCCCCCCCCCCCCC(N)c1ccccc1 (configuration not stated)	33.5%	92.9%	6.53% (active)	-49.3% (active)	-67.3% (active)	-100% (active)	-98.2% (active)	-75.4% (active)
Cc1oc(-c2ccc(Cl)cc2)nc1/C=C/C(=O)c1ccccc1	79.5%	84.8%	103%	104%	49.9%	99.5%	103%	100%
Oc1c(Cl)cc(Cl)c2ccc(Cn3cc(-c4cc(C(F)(F)F)cc(C(F)(F)F)c4)nn3)nc12	33.7%	66%	43.5%	4.61% (active)	21.2%	1.78% (active)	101%	102%
Fc1ccc(Nc2nc3nonc3nc2Nc2ccc(I)cc2)cc1	-26.7% (active)	-6.04% (active)	4.78% (active)	11.2%	1.98% (active)	3.42% (active)	9.77% (active)	2.12% (active)
O=C1/C(=C/c2ccc(Cl)cc2)COc2ccc(O)cc21	83.5%	80.5%	64.7%	2.28% (active)	5.46% (active)	4.5% (active)	83.8%	20.3%
COc1ccc2nc(NC(=O)CSc3nnc4n3S(=O)(=O)c3ccccc3N4C)sc2c1	99.2%	113%	113%	107%	96.6%	97.1%	108%	111%
O=C1/C(=C/c2ccc(F)cc2)COc2ccc(O)c(O)c21	4.43% (active)	3.57% (active)	1.65% (active)	-44.8% (active)	17.7%	-3.28% (active)	19.9%	1.7% (active)
O=C(Cn1cc(CN2CCCCCC2)nn1)Nc1ccc2c(ccn2Cc2ccccc2)c1	69.8%	86.9%	96.6%	96.9%	90.2%	95%	97.6%	93.8%
CC1(C)CC[C@]2(c3nnc(-c4ccncc4)o3)CC[C@H]3C(=CC[C@H]4[C@@]3(C)CC[C@H]3C(C)(C)C(=O)CC[C@]43C)[C@@H]2C1	67.4%	88.1%	78.2%	59%	53.5%	29%	75.3%	70%
